# Source: PubChem BioAssay
# BRCA1 expr up = qHTS Assay to Identify Small Molecule Activators of BRCA1 Expression | AID 624202, 2012 | actives 1.1% (n = 380,000) | Potency, µM (titrated, usually from 46.1 µM), for the others: at the highest dose activation, most hits filed as activators | MCF7-BRCA1-FFLuc reporter, luminescence, 48 h; response scale: scaled: vehicle 0%, 10 µM genistein 100%; also: potency is read from the fitted curve at half-maximal effect; nearly all actives have a fitted effect of over 80% in size
#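 Luminescence from a BRCA1-driven firefly luciferase in MCF7 cells was the read-out, taken 15 min after substrate addition following 48 h compound exposure at 37 °C. Data were normalized to a 10 microM genistein control and DMSO vehicle.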
# IL-2 act = qHTS of IL-2 Activators. IL-2 activation reporter assay, cell-based qHTS; stimulated with anti-CD3/CD4/CD28 beads; in transgenic mouse T cells. actives 0.065% (n = 360,000). activation, % (series mostly up to about 46 µM). AID 652025, 2013; in the data active = activation above about 50%; inconclusive = mostly about 30% to 49%; also: 0% is about no effect
#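 First, unstimulated transgenic mouse T cells were exposed to compound for 60 min. Next, anti-CD3/anti-CD4-coated beads with anti-CD28 were added. Finally, after 18 h at 37 degrees C, EGFP and DsRed were imaged.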
# Nrf2 ARE act = qHTS of Nrf2 Activators | actives 0.31% (n = 410,000) | AID 624171, 2012 | AREc32 ARE-luciferase reporter (MCF7-derived line), luminescence, 24 h | Potency, µM (highest dose often 46.1 µM), for the others: at the highest dose activation, most hits filed as activators; also: potency is read from the fitted curve at half-maximal effect; % of control where 0% means no effect; nearly all actives have a fitted effect of over 65% in size
#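 Each well held 1000 AREc32 cells, which were incubated with compound for 24 hr at 37 deg C after overnight attachment, and ARE reporter activity was quantified by firefly luciferase luminescence.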
# A549 tox-1 = Nrf2 qHTS screen for inhibitors: counterscreen for cytotoxicity; A549 ARE-Fluc cells, CellTiter-Fluor viability, 18-24 h; Potency, µM (highest dose often 46 µM), for the others: top-dose activity change, negative = cytotoxicity, actives largely listed as inhibitors; actives 0.16% (n = 390,000); also: potency is read from the fitted curve at half-maximal effect; % is scaled to controls: 0 for no effect and ±100 for the full control effect
#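 Cytotoxicity counterscreen: CellTiter-Fluor fluorescence was measured in A549 ARE_Fluc cells after 18-24 h of compound exposure in a concentration series. The subsequent BugLite luminescent read reports ARE-luciferase activity.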
# p53 reactivator = qHTS assay for re-activators of p53 using a Luc reporter. H1299 p53-A138V BP100-luciferase reporter, luminescence, 24 h. Potency, µM (doses to about 92.2 µM), for the others: at the highest dose activity change, positive = activation, actives largely listed as activators. actives 0.063% (n = 320,000). AID 504706, 2011; also: potency is read from the fitted curve at half-maximal effect; % of control where 0% means no effect; nearly all actives have a fitted effect of over 45% in size
#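 H1299 (p53-null), stable ts p53-A138V + BP100-Luc; 1000 cells/well, Opti-MEM/10% FBS; cpd 4 pt, 1:5; 24 h, 37 deg C, 5% CO2; detection reagent 10 min RT; luminescence.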
# Nrf2 block = Nrf2 qHTS screen for inhibitors | A549 ARE-Fluc reporter, luciferase luminescence, 18-24 h | Potency, µM (highest dose often 46 µM), for the others: at the highest dose activity change, negative = inhibition, actives largely listed as inhibitors | actives 2.1% (n = 360,000); also: potency is read from the fitted curve at half-maximal effect; % is scaled to controls: 0 for no effect and ±100 for the full control effect; nearly all actives have a fitted effect of over 60% in size
#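 Cells were seeded and rested 2 h, then exposed to compounds for 18-24 h. CellTiter-Fluor was read first as a viability measure. BugLite was added 15 min before the final luminescent read of ARE-luciferase activity in A549 cells.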
# FLuc enzyme inh = Nrf2 qHTS screen for inhibitors: Purified Fluc Biochemical Counterscreen for Hit Validation; shares compounds with Nrf2 block; purified firefly luciferase, luminescence inhibition; Potency, µM (doses to about 57.5 µM), for the others: at the top dose activity change, negative = inhibition, actives largely listed as inhibitors; actives 4% (n = 1,400); AID 720522, 2013; also: potency is read from the fitted curve at half-maximal effect; % is scaled to controls: 0 for no effect and ±100 for the full control effect; nearly all actives have a fitted effect of over 65% in size
# Target sequence (P08659 whole entry, looked up): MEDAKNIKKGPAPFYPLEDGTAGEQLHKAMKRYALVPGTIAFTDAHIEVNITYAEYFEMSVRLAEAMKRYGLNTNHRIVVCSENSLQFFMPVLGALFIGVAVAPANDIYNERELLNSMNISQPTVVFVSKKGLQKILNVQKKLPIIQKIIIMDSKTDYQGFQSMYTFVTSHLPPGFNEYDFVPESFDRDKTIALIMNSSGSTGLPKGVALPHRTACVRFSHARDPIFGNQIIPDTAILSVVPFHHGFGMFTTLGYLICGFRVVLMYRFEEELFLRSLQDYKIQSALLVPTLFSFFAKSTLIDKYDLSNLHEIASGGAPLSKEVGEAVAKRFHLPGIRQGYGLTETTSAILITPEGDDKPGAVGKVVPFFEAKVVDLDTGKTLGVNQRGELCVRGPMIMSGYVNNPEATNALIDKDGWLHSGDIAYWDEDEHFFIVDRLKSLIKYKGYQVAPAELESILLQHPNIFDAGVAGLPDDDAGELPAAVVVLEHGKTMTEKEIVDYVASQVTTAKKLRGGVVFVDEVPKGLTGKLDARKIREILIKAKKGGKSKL
# A549 tox-2 = Nrf2 qHTS screen for inhibitors: A549 ARE-Fluc Cytotoxicity Counterscreen for Hit Validation. Potency, µM (series often up to 46.1 µM), inactives show top-dose activity change, negative = cytotoxicity, actives largely listed as inhibitors. actives 2% (n = 1,400). AID 720523, 2013. shares compounds with Nrf2 block. A549 ARE-Fluc cells, cytotoxicity counterscreen;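 also: potency is read from the fitted curve at half-maximal effect; cells exposed to compounds for 18 to 24 hours; % is scaled to controls: 0 for no effect and ±100 for the full control effect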
# Nrf2 ARE inh = Nrf2 qHTS screen for inhibitors: Nrf2 A549 ARE-Fluc Confirmation Assay for Hit Validation; shares compounds with Nrf2 block; A549 ARE-firefly luciferase reporter, luminescence; Potency, µM (top dose mostly 46.1 µM), without a hit: at the top dose activity change, negative = inhibition, actives largely listed as inhibitors; actives 74% (n = 1,400); also: potency is read from the fitted curve at half-maximal effect; % is scaled to controls: 0 for no effect and ±100 for the full control effect; nearly all actives have a fitted effect of over 65% in size
# * hit, by the source's call; ? = inconclusive; / = no result shown; ! = not confirmed by another sample. Sampled rows, rich in hits. Any-hit rate of the full collection: about 3.2%. Unless noted, calls follow the shape of the dose curve; as a rule, active = well fitted curve in the direction sought with a large enough effect; inconclusive = small, poorly fitted or top-dose-only effect, or another doubt; inactive = no such curve, though single readings can be large; an effect the other way counts as inactive or inconclusive.
SMILES,BRCA1 expr up,IL-2 act,Nrf2 ARE act,A549 tox-1,p53 reactivator,Nrf2 block,FLuc enzyme inh,A549 tox-2,Nrf2 ARE inh
CN1CC=C(c2c[nH]c3ccccc23)CC1,-7%,-3,0%,?,1%,1.8µM*,1%,-11%,16µM*
CC1=C(N2CC2)C(=O)C(CO)=C(N2CC2)C1=O,?,-7,-3%,9.2µM*,/,0.52µM*,2%,-10%,1.6µM*
CCC1(O)C(=O)OCc2c1cc1n(c2=O)Cc2cc3cc(O)ccc3nc2-1 (stereo unspecified),?,0,-2%,14%,/,2.3µM*,-8%,12%,0.41µM*
CC[C@@]1(O)C(=O)OCc2c1cc1n(c2=O)Cc2cc3ccccc3nc2-1,-10%,/,/,-14%,0%,2.1µM*,2%,?,0.46µM*
CCOP(=O)(Oc1ccccc1)c1c([N+](=O)[O-])cc(C(F)(F)F)cc1[N+](=O)[O-] (stereo unspecified),-2%,0,0%,-1%,-2%,-10%,/,/,/
CC[C@H]1CN2CCc3cc(OC)c(OC)cc3C2C[C@@H]1C[C@H]1NCCc2cc(OC)c(OC)cc21 (stereo partly specified),-39%,0,-2%,?,-2%,0.12µM*,-1%,?,0.52µM*
CC(=O)OC1(C)CC(C)C(=O)C(C(O)CC2CC(=O)NC(=O)C2)C1 (stereo unspecified),?,-4,-6%,?,/,0.058µM*,1%,-2%,5.2µM*
O=C(NCC(c1cccs1)N1CCOCC1)c1cc([N+](=O)[O-])cc([N+](=O)[O-])c1 (stereo unspecified),8%,-3,2%,-11%,-3%,?,/,/,/
Nc1c(C(=O)Nc2ccc(Cl)c(C(F)(F)F)c2)sc2nc3c(cc12)N1CCC3CC1,/,/,1%,-23%,/,6.5µM*,-17%,?,7.3µM*
COc1ccc(CN2CCN(C(=O)Cn3c(=O)oc4cc(Cl)ccc43)CC2)c(OC)c1OC,-18%,1,5%,?,-1%,2.9µM*,-1%,-9%,?
CCCCCn1c(=O)c(C(=O)Nc2nc3ccccc3[nH]2)c(O)c2ccccc21,-8%,-2,0%,?,1%,2.6µM*,3%,?,6.5µM*
O=c1cccc2n1CC1CC2CN(Cc2c(F)cccc2Cl)C1 (stereo unspecified),-18%,0,0%,-1%,-2%,-6%,/,/,/
O=c1[nH]/c(=C\c2ccc(N(CCCl)CCCl)cc2)c(=O)[nH]/c1=C\c1ccc(N(CCCl)CCCl)cc1,-15%,/,/,/,/,/,/,/,/
O=C(Nc1cccc(Cl)c1)N1C[C@H]2C[C@@H](C1)c1cccc(=O)n1C2,9%,0,-1%,10%,/,5%,/,/,/
COc1cc2nc(CN3CC=C(c4ccccc4)CC3)[nH]c(=O)c2cc1OC,-63%,-1,0%,?,/,2.3µM*,-3%,?,/
O=C1NC(=O)N(c2ccccc2)C(=O)/C1=C\c1ccc2c3c(cccc13)CC2,/,/,/,/,-14%,/,/,/,/
Cc1nn2c(=O)cc(N3CCNCC3)nc2s1,/,/,/,11%,/,0%,/,/,/
CCCCCCC(=O)N/N=C/c1c(O)n(C(C)CC)c(=S)[nH]c1=O (stereo unspecified),-66%,3,0%,-6%,1%,15µM*,/,/,/
CCC(COC(=O)c1cc(OC)c(OC)c(OC)c1)(c1ccccc1)N(C)C (stereo unspecified),-10%,-1,8%,0%,1%,21µM*!,/,/,/
CC(=O)C1C(N2CC2)CC2C3CC=C4CC(O)CCC4(C)C3CCC21C (stereo unspecified),-83%,-1,9%,8.2µM*,/,3%,/,/,/
CCOC(=O)c1ccc(NC(=O)Nc2cc3c(cc2N2CCCCC2)n(CC)c(=O)n3CC)cc1,-67%,/,5%,-12%,/,?,/,/,/
Cc1c(P(=S)(c2ccccc2)c2ccccc2)[n+]2ccccc2n1CCCc1ccccc1,/,/,/,-14%,/,?,/,/,/
CC(=O)NCC(N)C(=O)c1ccc(C)cc1 (stereo unspecified),-15%,/,/,/,/,/,/,/,/
CCC(=NCCc1c[nH]c2ccccc12)c1c(O)n(C)c(=O)n(C)c1=O,-79%,-2,3%,?,-2%,9.2µM*,2%,-1%,/
Cc1ccc(C(=O)COC(=O)c2cccc(NC(=O)c3ccc(Br)cc3)c2)cc1,/,/,-1%,-7%,/,?,/,/,/
COC(=O)C12OCC34C(CC5C(C)=C(O)C(=O)CC5(C)C3C(O)C1O)OC(=O)C(OC(=O)/C=C(\C)C(C)C)C24 (stereo unspecified),?,-8,-2%,0.29µM*,/,0.058µM*,0%,-12%,1.2µM*
C[C@H]1CCC/C=C/[C@@H]2C[C@H](O)C[C@H]2[C@H](O)/C=C/C(=O)O1,?,1,1%,?,6%,0.23µM*!,1%,?,/
CC12CC[C@H]3[C@@H](CCC4(O)C[C@H](O)CCC34/C=N/NC(=O)c3ccc(O)cc3)C1(O)CCC2C1=CC(=O)OC1 (stereo partly specified),1%,-5,0%,-12%,-1%,-30%,/,/,/
